IL-1B inflam inh: blocks inflammasome-driven IL-1 beta release; AID 743279; THP-1 LPS/ATP IL-1B secretion, AlphaLISA, 16 h; active compounds read low; actives 4.7% (n = 360,000); activity change, % at 57.5 µM; in the data active means activity change below about -50%; inconclusive means mostly about -30% to -49%
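THP-1 cells pretreated 1 hr with compounds (up to 57.5 uM final), then stimulated with LPS (250 ng/mL final) plus ATP (1.25 mM final); secreted IL-1B measured by AlphaLISA after 16 hr, decreased signal indicating inhibition.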
HT1080-NT tox: kills 2HG-producing HT-1080-NT fibrosarcoma cells. Potency, µM (highest dose often 46.1 µM), without a hit: at the highest dose activity, negative = less viability, hits mostly cytotoxic. actives 1.6% (n = 360,000). HT-1080-NT fibrosarcoma viability, CellTiter-Glo ATP luminescence, 48 h. AID 686970;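 further: NT is the 2HG producing partner of a matched IDH1 knockdown line; potency means the concentration at half of the fitted maximal effect; 0% = DMSO-treated cells and -100% = media-only wells without cells; nearly all actives have a fitted effect of over 55% in size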
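750 cells/well, RPMI + 5% FBS; 2 h settle, compound pin-transfer, 48 h at 37 degrees C. CellTiter-Glo 10 min RT, luminescence. Normalized to DMSO and media-only wells.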
HT1080 IDH1KD tx: HT-1080 IDH1 knockdown cell toxicity (counter line). HT-1080 IDH1 knockdown viability, ATP luminescence, 48 h. Potency, µM (highest dose often 46.1 µM), inactives show at the highest dose activity, negative = toxicity, actives largely listed as cytotoxic. actives 2% (n = 360,000);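 further: potency means the concentration at half of the fitted maximal effect; 0% = DMSO wells and -100% = cell-free medium wells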
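Viability of IDH1-knockdown HT-1080 fibrosarcoma cells was assessed by CellTiter-Glo after 48 h at 37 °C with titrated compound; concentration-effect curves were classified by fit quality and response size.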
ALOX12 inh: blocks human arachidonate 12S-lipoxygenase; purified 12hLO, xylenol orange hydroperoxide absorbance; P18054; actives 1.1% (n = 580,000); Potency, µM (titrated, usually from 108 µM), inactives show at the top dose activity change, negative = inhibition, usual class: inhibitors; further: potency means the concentration at half of the fitted maximal effect
Target sequence (P18054 whole entry, looked up): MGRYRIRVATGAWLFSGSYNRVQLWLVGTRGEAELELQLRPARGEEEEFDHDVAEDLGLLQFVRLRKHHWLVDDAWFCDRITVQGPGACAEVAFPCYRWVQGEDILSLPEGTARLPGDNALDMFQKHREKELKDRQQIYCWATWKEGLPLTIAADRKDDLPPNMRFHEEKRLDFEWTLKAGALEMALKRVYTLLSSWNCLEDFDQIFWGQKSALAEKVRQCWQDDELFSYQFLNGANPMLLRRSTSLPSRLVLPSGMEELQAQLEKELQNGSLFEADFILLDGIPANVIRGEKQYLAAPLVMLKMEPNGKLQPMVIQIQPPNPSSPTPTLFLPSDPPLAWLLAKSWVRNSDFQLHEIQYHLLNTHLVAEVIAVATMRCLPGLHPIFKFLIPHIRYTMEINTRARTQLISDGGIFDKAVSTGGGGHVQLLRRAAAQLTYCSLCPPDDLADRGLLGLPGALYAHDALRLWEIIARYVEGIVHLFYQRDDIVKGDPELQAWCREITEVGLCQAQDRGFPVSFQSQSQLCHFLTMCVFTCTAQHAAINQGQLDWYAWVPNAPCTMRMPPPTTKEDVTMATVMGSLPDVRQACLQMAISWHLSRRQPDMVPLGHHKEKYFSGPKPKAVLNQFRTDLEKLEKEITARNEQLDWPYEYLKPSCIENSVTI
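Purified human 12hLO (150 nM final) in 25 mM Hepes, 0.01% Triton X-100, pH 7.0 was preincubated 15 min at room temperature with compound. Then 40 uM arachidonic acid was added, 30 min. Hydroperoxide was read by Fe-XO absorbance ratio 573/405 nm.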
DT40 TDP1 CPT: DT40-hTDP1 cell growth loss with CPT | chicken DT40 Tdp1-/-;hTDP1 cells + 20 nM CPT, ATP luminescence, 48 h | actives 12% (n = 420,000) | Potency, µM (highest dose often 46.2 µM), for inactives: at the highest dose activity change, negative = growth inhibition, most hits filed as inhibitors; further: potency means the concentration at half of the fitted maximal effect; nearly all actives have a fitted effect of over 55% in size
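Chicken DT40 Tdp1-/- cells stably complemented with human TDP1 were seeded at 400 cells/well in medium containing 20 nM camptothecin, exposed to pin-transferred compounds, and grown at 37 °C for at least 48 hr. Viability was read as ATP luminescence.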
TDP1 cell noCPT: qHTS for Inhibitors of human tyrosyl-DNA phosphodiesterase 1 (TDP1): qHTS in cells in absence of CPT | actives 15% (n = 420,000) | DT40 Tdp1-/- hTDP1 cells, no CPT, ATP luminescence, 48 h | Potency, µM (titrated, usually from 46.2 µM), for inactives: top-dose activity change, negative = growth inhibition, hits mostly inhibitors | AID 686978, 2013; further: potency means the concentration at half of the fitted maximal effect; nearly all actives have a fitted effect of over 55% in size
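Chicken DT40 Tdp1-/- cells complemented with human TDP1, screened without camptothecin (DMSO vehicle only), 400 cells/well. Compounds pin-transferred, cells incubated at 37 °C for at least 48 hr. Growth read as ATP-dependent luminescence (CellTiter-Glo, 30 min at RT).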
The depositor's hits bear a star; ? = inconclusive; nt = not tested or not shown; [ ] = another dose, or the depositor's remark. Many of the other results were omitted from the sample, so hits are more common in it than they were. Unless noted, the call rests on the fitted dose curve; in most records, active means well fitted curve in the direction sought with a large enough effect; inconclusive means small, poorly fitted or top-dose-only effect, or another doubt; inactive means no such curve, though single readings can be large; an effect the other way counts as inactive or inconclusive. Unless noted, on the % scale 0 is the no-effect control and ±100 the full control effect.

SMILES | IL-1B inflam inh | HT1080-NT tox | HT1080 IDH1KD tx | ALOX12 inh | DT40 TDP1 CPT | TDP1 cell noCPT
O=C(Nc1ccccc1F)C1CC2CCC1C2 (stereo unspecified) | nt | nt | nt | 5% | nt | nt
CC(C)n1nc(OC(C)(C)C(=O)NC2CCOCC2)c2cc(CN3CCOCC3)ccc21 | nt | nt | nt | 20% | nt | nt
COCC(=O)N1CCN(c2oc(-c3ccco3)nc2C#N)CC1 | nt | nt | nt | -27% | nt | nt
CCc1n[nH]c(CC2CCN(C(=O)COc3ccc(C)cc3)CC2)n1 | nt | nt | nt | 36% | nt | nt
CC(OC(=O)C1CC2CCCC(C1)C2=O)C(=O)c1ccc(Cl)cc1 (stereo unspecified) | nt | nt | nt | 53% | nt | nt
CCOc1ccc(-c2noc(CSc3nnc(-c4ccccc4)n3-c3ccccc3)n2)cc1 | nt | nt | nt | -16% | 21µM* | 12µM*
Clc1ccc(-c2noc(CSc3nnc(-c4ccncc4)n3-c3ccccc3)n2)cc1 | -56* | ? | ? | 18% | ? | ?
CCOc1ncccc1C(=O)N1CCN(CC(=O)Nc2ccccc2Cl)CC1 | nt | nt | nt | 46% | nt | nt
O=C(Nc1ccc(F)c(Cl)c1)C1CCN(S(=O)(=O)c2ccc3c(c2)CCCN3C(=O)C2CCC2)CC1 | nt | nt | nt | ? | 9.2µM* | 12µM*
O=C(CN1C(=O)COc2ccc(Cl)cc21)Nc1cccc(F)c1 | nt | nt | nt | 3% | ? | ?
CCn1c(-c2cccc(Cl)c2)n[nH]c1=S | 31 | 16% | 5% | 28µM* | -25% | 1%
CCC1=Nc2cc(C(=O)N3CCC(C)CC3)ccc2Sc2ccc(C)cc21 | nt | nt | nt | -6% | 16µM* | 16µM*
Cc1ccc(C)c(CN2CCc3nc(N(C)Cc4cccnc4)[nH]c(=O)c3CC2)c1 | nt | nt | nt | 4% | nt | nt
CC(=O)N1CCC(CC(=O)N2C[C@@H](Oc3cccnc3)C[C@H]2C(=O)N2CCOCC2)CC1 | nt | nt | nt | 62% | nt | nt
O=C(O)CNC(=O)c1ccc(Sc2ccccc2)c([N+](=O)[O-])c1 | 2 | 4% | -2% | -12% | 3% | 5%
S=c1[nH]nc(C2CCCCC2)n1/N=C/c1ccccn1 | 32 | 5% | 7% | 18µM* | -3% | 1%
COc1ccc(NC(=O)Cn2c(=O)oc3cc(S(=O)(=O)N4CCCCCC4)ccc32)cc1OC | nt | nt | nt | 6% | 16µM* | 13µM*
O=C1Nc2ccccc2/C1=C/c1cccnc1 | -65* | -18% | -21% | -16% | ? | ?
Cc1cccc(OCC(O)CN2CCOCC2)c1 (stereo unspecified) | -15 | -1% | -1% | 1% | 3% | 5%
CC(C)(C)c1ccc(-c2n[nH]c(=S)n2C2CCCC2)cc1 | -7 | ? | ? | ? | ? | 16µM*
COc1ccc(C(=O)c2c3ccc([N+](=O)[O-])cc3[n+]([O-])n2CCCC(N)=O)cc1 | 5 | -30% | -1% | ? | 9.2µM* | 21µM*
CCOc1cc(/C=C2\C(=O)N(CCc3ccc(OC)c(OC)c3)C(C)=C2C(=O)OC)ccc1O | ? | 0% | 4% | ? | ? | 23µM*
COc1ccc(NS(=O)(=O)c2cccc(NC(=O)c3cnccn3)c2)cc1Br | -20 | -25% | -18% | 1% | 16µM* | 18µM*
COc1ccc(C)cc1NS(=O)(=O)c1ccc(NC(=O)CN(c2cc([N+](=O)[O-])ccc2C)S(C)(=O)=O)cc1 | -23 | ? | ? | -4% | 9.2µM* | 15µM*
COc1ccccc1NC(=O)c1cc2c(=O)n(Cc3cccs3)ccc2nc1C | nt | nt | nt | -16% | ? | 23µM*
SMILES | IL-1B inflam inh | HT1080-NT tox | HT1080 IDH1KD tx | ALOX12 inh | DT40 TDP1 CPT | TDP1 cell noCPT
COc1cc2ncnc(NCc3ccc(Cl)cc3)c2cc1OC | -3 | 1% | -1% | -20% | ? | ?
CC(C)CCC(=O)N1CCN(Cc2ccco2)CC1 | nt | nt | nt | 1% | nt | nt
O=C(CCn1cccn1)Nc1cccc(C(F)(F)F)c1 | nt | nt | nt | -9% | -1% | -16%
COc1ccc(CCNC(=O)CSCc2cnn(-c3ccccc3)c2-n2cccc2)cc1OC | nt | nt | nt | -9% | nt | nt
COc1ccc(CNCCCSc2ncccn2)cc1OC | -8 | -3% | -5% | -12% | 1% | -18%
CCOc1ccc(-c2cn3c(n2)sc2cc(C(=O)NCCCN4CCCCC4)ccc23)cc1 | nt | nt | nt | 9% | 1.6µM* | 1.6µM*
CC(C)C[C@@H](COCc1ccc(Cl)cc1)N1CCN(C(=O)c2ccc(C(F)(F)F)cc2)CCC1=O | ? | ? | ? | ? | ? | 21µM*
O=C(Nc1ccc(Cl)cn1)c1cccc2c(Br)cccc12 | 58 | ? | ? | 12% | ? | 15µM*
CCC(O)CC(C(=O)NNc1ccccc1)C(=O)NNc1ccccc1 (stereo unspecified) | 1 | 2.6µM* | 5.8µM* | 11µM* | 23% | -1%
O=C(NCc1ccccc1)C(CCc1ccccc1)n1c(=O)c(-c2ccccc2)nc2ccccc21 (stereo unspecified) | 50 | ? | ? | -7% | -76% | 2.3µM*
CCC1=Nc2cc(C(=O)NCc3ccccc3OC)ccc2Sc2ccc(Cl)cc21 | nt | nt | nt | -21% | ? | ?
O=C(NCCN1CCCCC1)c1ccc(-c2nnc3ccc(NC(=O)C4CCC4)cn23)cc1 | nt | nt | nt | 24% | nt | nt
CCOC(=O)Cc1c(-c2cccc(Cl)c2)nc2c3ccccc3ccn12 | 3 | ? | ? | 0% | ? | 21µM*
Clc1ccc(-c2nc3c4ccccc4ccn3c2Cc2cccc(Cl)c2)cc1 | 53 | 1% | 1% | 0% | ? | 7.3µM*
NNC(=S)NC1CCS(=O)(=O)C1 (stereo unspecified) | -13 | -8% | -5% | 17% | 1% | 4%
C=C1c2ccccc2O[C@H](C(=O)OCC)[C@@H]1C1CCCCC1 | 48 | 12% | 3% | 20µM* | ? | ?
CCSC(=S)Nc1c(C)n(C)n(-c2ccccc2)c1=O | -20 | -3% | -6% | 3% | -28% | -24%
N#Cc1ccc(Oc2ccc(C(=O)OCC(=O)c3ccc(Cl)cc3)cc2)cc1C#N | nt | nt | nt | 3% | nt | nt
COc1ccc(C(=O)NCc2cccnc2)cc1C(=O)NCc1cccnc1 | 28 | 23% | -6% | 33% | 18% | -3%

Bioassay records from PubChem.
